About 120 (3.5%) of roughly 3,400 compounds were called active. Not all results are given here. Measured potencies and affinities stand elsewhere. A number with no mark means an inactive call. How the calls were made is not given here.
Experiment: HepG2 cell cytotoxicity, dose response, cytotoxicity control, ATP luminescence, cherry-pick, activator set 2 (AID 1053143)
Conditions: HepG2 viability, CellTiter-Glo ATP luminescence, 72 h; series mostly up to 26 µM; activity change, negative = cytotoxicity: at the top concentration

SMILES	activity change, negative = cytotoxicity
Nc1[nH]n(-c2ccccc2)c(=O)c1N=Nc1ccccc1	-8.67%
CC(=O)Nc1cccc(-c2csc(Nc3ncccn3)n2)c1	4.47%
COc1ccc(N(C(=O)c2ccc(S(=O)(=O)N3CCCC3)cc2)C2C=CS(=O)(=O)C2)cc1 (centres undefined)	-4.95%
N/C(=N\OC(=O)c1ccc2c(c1)OCO2)c1ccncc1	-0.949%
N#Cc1cccc(NC(=O)COC(=O)Cn2nc(-c3ccccc3)oc2=O)c1	-7.49%
CC1CC(O)C(C)CN1 (centres undefined)	9.74%
O=C(NC1CCCCC1)c1ccc2ccccc2c1	-2.43%
CCc1ccccc1Nc1nc(N)nc(CSCC(=O)Nc2ccc(C)c(C)c2)n1	-11.2%
O=c1[nH]c(-c2ccccc2)nnc1-c1ccccc1	-10.4%
O=C(OCC(=O)c1ccc(Br)s1)c1ccc(O)cc1	-0.455%
O=C(Nc1ccc(-c2nc3ccccc3o2)cc1)c1cccnc1	10.4%
c1cncc(CNc2cccc(-c3nc4ccccc4[nH]3)c2)c1	6.83% [at 12 µM]
Cc1ccc(-c2cc3nc(NCCc4ccncc4)n(C)c(=O)c3s2)cc1	-1.72%
Cc1ccc(C(=O)Nc2ccc(N3CCCCC3)cc2)cc1	-5.53%
O=C(Cc1ccccc1)Nc1ccc(N2CCCCC2)cc1	-10%
COc1ccc(-c2cn3cccc(C)c3n2)cc1F	-15.3%
COc1ccc(C2=Nc3ccccc3N(C(=O)c3ccc4ncccc4c3)C2C(=O)NC(C)(C)C)cc1 (centres undefined)	-21.3%

SMILES	activity change, negative = cytotoxicity
CN(C)c1ccc(N=Nc2ccc(S(N)(=O)=O)cc2)cc1	-4.4%
CCNS(=O)(=O)c1ccc2nc(NC(=O)/C=C/c3cc(OC)c(OC)c(OC)c3)sc2c1	-1.13%
COc1cc(/C=C/c2ccc3cccc(O)c3n2)cc(Cl)c1OC	-24.2%
Cc1ccc2nc(/C=C/c3cccc(F)c3)ccc2c1	-21.2%
Cc1cccc(/C=C/c2ccccc2)n1	5.81%
Cc1cccc(NC(=O)Nc2ccc3c(c2)OCO3)n1	-21.1%
O=C(NC1CCCC1)c1noc2c1CCCCC2	5.25%
O=C(NC1CCCCCCC1)NC1CCCCC1	1.7%
O=C(Nn1c(SCc2cccc([N+](=O)[O-])c2)nc2ccccc2c1=O)c1ccccc1	-5.38%
O=C(Nc1ccc(N2CCCC2)cc1)c1cccc(Cl)c1	-16.3%
Cc1ccc(Nc2cc(C)nc(-c3ccccc3O)n2)cc1	-4.25%
O=C(O)c1ccc(N/N=C/c2cccc3cccnc23)cc1	-16.7%
Oc1ccccc1/C=N/Nc1cccc2cccnc12	-6.46%
COc1ccc(-c2cc3cc(OC)c(OC)cc3cn2)cc1	-3.55%
COc1cccc(NC(=O)NCc2ccccn2)c1	0.982%
Cc1cccc(-n2ncc3c(N4CCC(C)CC4)ncnc32)c1	0.798%
Cc1nn(Cc2ccccc2Cl)c(Cl)c1C(=O)NCCc1ccccc1	1.52%

Source: PubChem BioAssay AID1053143 (Broad Institute, 2014)
